Assay [1] deals with PRMT1 (protein arginine N-methyltransferase 1). Put plainly: PRMT1 binders on small-molecule microarrays, primary screen, biochemical, small-molecule microarray, 635 nm fluorescence (AID 1088).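 Note: binding of Prmt1 protein to compounds spotted on small-molecule microarray slides.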 The conditions noted are these: small-molecule microarray binding, higher = more signal.
Assay [2] is described as follows: yeast growth modulation, basal conditions, primary screen, YJM789 clinical isolate, OD600, 24 h (AID 1089).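 Note: growth of clinical yeast isolate S. cerevisiae YJM 789 seeded 1000 cells per well; test concentration not given here.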 The conditions noted are these: S. cerevisiae YJM789 growth, higher = more signal, called active from +8 up or from −8 down.
Assay [3] is described as follows: fission yeast growth modulation, primary screen, strain 972, OD600, 24 h, no modulator (AID 1090).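 Note: basal condition with compound alone and no growth modifier present; test concentration not given here.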 The conditions noted are these: S. pombe 972 growth, higher = more signal, called active from +8 up or from −8 down.
Assay [4] in a line: S. cerevisiae growth modulation with rapamycin, primary screen, strain BY4716, OD600, 96 h (AID 1091). Note: test concentration not given here. The conditions noted are these: higher = more signal, called active from +8 up or from −8 down.
Assay [5] has as its target Torsin-1A-interacting protein 2 (Homo sapiens) (UniProt Q8NFQ8). Put plainly: LULL1 binders on small-molecule microarray, primary screen, cell lysate, human LULL1 lysate, 635/667 nm fluorescence (AID 1092).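 Note: probe is lysate of COS7 cells overexpressing human LULL1; score merges per-feature 667 nm fluorescence with signal-to-noise.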 The conditions noted are these: hLULL1 lysate binding, 635 nm fluorescence, higher = more signal.
Assay [6] in a line: E. coli growth modulation, two-sided OD650, primary screen, E. coli filamentation project, strain DRC41, 24 h (AID 1093).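 Note: MC1000 strain lacking acrAB efflux and sulA so SOS filamentation is blocked; test concentration not given here.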 The conditions noted are these: OD650, 24 h, higher = more signal, called active from +8 up or from −8 down.
Assay [7] is described as follows: small-molecule microarray binders of probe aLefty2, primary screen, biochemical, biotinylated probe, 635/667 nm fluorescence (AID 1094).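 Note: score merges spot fluorescence near 667 nm with spot signal-to-noise ratio.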 The conditions noted are these: higher = more signal.
Assay [8] relates to Noggin (protein binding on small-molecule microarray). The experiment in a line: Noggin binders on small-molecule microarray, primary screen, biochemical, 635/667 nm fluorescence (AID 1095).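 Note: score merges 667 nm feature fluorescence with signal to noise over triplicate slides.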 The conditions noted are these: 635 nm fluorescence, higher = more signal.
The target in assay [9] is Neurogenic locus notch homolog protein 3 (Homo sapiens) (UniProt Q9UM47). Put plainly: NOTCH3 binders on small-molecule microarray, primary screen, biochemical, 635/667 nm fluorescence (AID 1096). The conditions noted are these: NOTCH3 binding, 635 nm fluorescence, higher = more signal.
Assay [10] is described as follows: small-molecule microarray binders of probe aEGFR, primary screen, biochemical, biotinylated probe, 635/667 nm fluorescence (AID 1097).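 Note: probe is a biotinylated anti-EGFR antibody binding compounds printed on slides; score combines fluorescence near 667 nm and signal to noise of each spot.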 The conditions noted are these: higher = more signal.

Activity calls are given as the source filed them.

Sequence of Neurogenic locus notch homolog protein 3 (Homo sapiens) (Q9UM47 whole entry, looked up): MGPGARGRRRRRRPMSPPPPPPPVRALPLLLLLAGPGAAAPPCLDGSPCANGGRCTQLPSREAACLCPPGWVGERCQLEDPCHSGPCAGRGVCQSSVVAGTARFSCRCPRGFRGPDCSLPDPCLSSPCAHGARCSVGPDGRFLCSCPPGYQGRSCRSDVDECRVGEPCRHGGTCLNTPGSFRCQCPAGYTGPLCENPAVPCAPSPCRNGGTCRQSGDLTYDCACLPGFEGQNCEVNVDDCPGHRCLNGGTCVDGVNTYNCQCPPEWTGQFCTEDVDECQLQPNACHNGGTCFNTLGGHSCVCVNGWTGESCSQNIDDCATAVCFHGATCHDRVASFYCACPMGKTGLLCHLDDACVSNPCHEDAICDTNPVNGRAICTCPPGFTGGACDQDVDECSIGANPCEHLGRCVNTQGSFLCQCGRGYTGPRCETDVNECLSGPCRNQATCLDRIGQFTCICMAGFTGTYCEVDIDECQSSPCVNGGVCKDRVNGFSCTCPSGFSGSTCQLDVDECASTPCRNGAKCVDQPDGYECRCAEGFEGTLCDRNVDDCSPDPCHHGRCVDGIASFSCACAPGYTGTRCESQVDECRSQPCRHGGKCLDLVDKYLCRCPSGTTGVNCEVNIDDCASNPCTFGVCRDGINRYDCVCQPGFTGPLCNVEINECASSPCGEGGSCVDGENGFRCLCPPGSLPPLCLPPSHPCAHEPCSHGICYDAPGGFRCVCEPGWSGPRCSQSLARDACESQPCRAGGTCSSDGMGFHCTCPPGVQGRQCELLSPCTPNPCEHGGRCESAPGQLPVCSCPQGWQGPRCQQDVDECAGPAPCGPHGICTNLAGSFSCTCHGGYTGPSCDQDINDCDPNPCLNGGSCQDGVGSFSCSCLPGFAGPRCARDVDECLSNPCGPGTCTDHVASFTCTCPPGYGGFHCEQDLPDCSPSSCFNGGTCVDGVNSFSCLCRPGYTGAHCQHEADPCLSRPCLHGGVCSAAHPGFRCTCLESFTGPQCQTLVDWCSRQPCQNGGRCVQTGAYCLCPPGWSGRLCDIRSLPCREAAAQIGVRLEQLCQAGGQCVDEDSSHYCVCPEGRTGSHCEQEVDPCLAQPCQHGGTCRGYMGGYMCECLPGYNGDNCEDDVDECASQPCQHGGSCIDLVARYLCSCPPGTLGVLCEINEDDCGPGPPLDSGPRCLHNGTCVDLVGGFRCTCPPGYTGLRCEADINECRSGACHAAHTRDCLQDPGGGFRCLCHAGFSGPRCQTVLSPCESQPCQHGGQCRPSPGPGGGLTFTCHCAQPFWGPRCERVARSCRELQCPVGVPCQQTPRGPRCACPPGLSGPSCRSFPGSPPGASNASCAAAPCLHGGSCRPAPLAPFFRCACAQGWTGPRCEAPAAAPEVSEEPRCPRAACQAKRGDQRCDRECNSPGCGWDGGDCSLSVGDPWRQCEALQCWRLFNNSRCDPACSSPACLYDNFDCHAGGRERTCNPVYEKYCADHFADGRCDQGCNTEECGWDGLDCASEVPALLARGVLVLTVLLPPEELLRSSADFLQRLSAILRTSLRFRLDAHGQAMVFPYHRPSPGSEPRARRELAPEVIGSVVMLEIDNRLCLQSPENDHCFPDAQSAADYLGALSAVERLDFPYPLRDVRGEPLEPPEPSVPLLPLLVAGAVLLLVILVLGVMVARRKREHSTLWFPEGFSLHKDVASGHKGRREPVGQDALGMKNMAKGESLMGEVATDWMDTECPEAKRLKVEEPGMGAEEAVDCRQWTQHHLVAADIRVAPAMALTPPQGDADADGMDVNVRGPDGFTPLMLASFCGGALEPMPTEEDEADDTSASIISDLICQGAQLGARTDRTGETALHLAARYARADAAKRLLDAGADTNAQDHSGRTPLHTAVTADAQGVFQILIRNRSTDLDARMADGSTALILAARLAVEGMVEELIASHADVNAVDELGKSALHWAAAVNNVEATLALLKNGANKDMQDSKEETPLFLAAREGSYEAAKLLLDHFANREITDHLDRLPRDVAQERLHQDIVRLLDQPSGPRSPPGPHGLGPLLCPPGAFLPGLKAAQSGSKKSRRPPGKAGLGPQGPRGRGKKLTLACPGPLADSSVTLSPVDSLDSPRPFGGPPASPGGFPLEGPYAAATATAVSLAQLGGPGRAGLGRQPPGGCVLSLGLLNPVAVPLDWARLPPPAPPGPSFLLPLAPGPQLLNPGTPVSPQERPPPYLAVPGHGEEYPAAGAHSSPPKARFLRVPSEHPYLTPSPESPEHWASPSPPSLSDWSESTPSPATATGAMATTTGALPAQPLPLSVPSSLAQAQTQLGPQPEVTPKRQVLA
Sequence of Torsin-1A-interacting protein 2 (Homo sapiens) (Q8NFQ8 whole entry, looked up): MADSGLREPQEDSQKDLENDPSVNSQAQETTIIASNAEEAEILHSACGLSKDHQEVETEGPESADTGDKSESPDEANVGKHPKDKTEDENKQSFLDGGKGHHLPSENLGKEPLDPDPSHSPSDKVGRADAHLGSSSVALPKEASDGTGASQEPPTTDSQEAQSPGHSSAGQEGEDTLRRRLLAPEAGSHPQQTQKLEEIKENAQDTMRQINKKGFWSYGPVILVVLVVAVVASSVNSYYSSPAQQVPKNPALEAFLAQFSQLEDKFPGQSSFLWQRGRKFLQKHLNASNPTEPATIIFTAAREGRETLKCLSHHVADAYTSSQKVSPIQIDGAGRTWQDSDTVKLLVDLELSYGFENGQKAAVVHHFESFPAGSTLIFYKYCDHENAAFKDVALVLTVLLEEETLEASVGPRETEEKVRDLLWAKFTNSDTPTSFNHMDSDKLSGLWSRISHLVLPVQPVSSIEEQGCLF

Take `O=C1N(CCS(=O)(=O)c2ccccc2)c2ccccc2[C@@H]2OC(c3ccc(OCCCO)cc3)=N[C@]12Cc1ccccc1`: the composite z-score was 1.56 in assay [1]; 2.45 in assay [5]; -0.0248 in assay [7]; 1.59 in [8]; 1.12 in assay [9]; -0.0435 in assay [10]. Moreover, the z-score is -2.18 (inactive) in assay [2], -2.2 (inactive) in assay [3], 3.02 (inactive) in assay [4] and 0.736 (inactive) in assay [6].
On to `C[C@H]1C2[C@H](Cc3ccccc3)NC(=O)[C@]23C(=O)NCC(=O)N2CCC[C@H]2C(=O)NC/C=C/CCC/C=C/C3[C@@H]2O[C@]12C` (stereo not given in full), for which the composite z-score is -1.33 in assay [1]; -1.02 in assay [5]; -0.18 in assay [7]; -0.627 in assay [8]; -0.508 in [9]; -0.278 in [10]. Besides, the z-score in assay [2] is 0.291 (inactive); in assay [3], -0.0836 (inactive); in assay [4] it was -0.0152 (inactive); in assay [6], 1.51 (inactive).
For the compound `CC(CO)N1C(=O)[C@@H]2C3C(=O)OCCC/C=C\[C@H]3OC23C=CCN(CCN2CCOCC2)C(=O)[C@@H]13` (stereo not given in full), the composite z-score in [1] was 0.871; in assay [5], -0.675; in assay [7] it was -0.207; in [8], -0.0152; in assay [9], 0.159; in assay [10], -0.187. The z-score was -0.321 (inactive) in [2], -0.802 (inactive) in assay [3], -0.215 (inactive) in [4] and -0.19 (inactive) in assay [6].
Take `COc1ccc(C(=O)Nc2cccc(CN3C(=O)[C@]4(O[C@H](CCn5cc(CCO)nn5)[C@@H]([Si](C)(C)c5ccc(OC)cc5)[C@@H]4C)c4ccccc43)c2)cc1`: the composite z-score in assay [1] amounted to 1.06; in [5], 1.2; in assay [7], 0.143; in [8] it was 0.367; in assay [9], 0.556; in assay [10] it was 0.0848. Further, the z-score in assay [2] was 0.901 (inactive); in [3], -14.9 (active); in assay [4], 1.15 (inactive); in [6], 0.506 (inactive).
With `O=C(O)C1N=C(c2ccc(OCCCO)cc2)N(c2ccccc2)O1` (stereo not given), the composite z-score in assay [1] was 1.49; in assay [5], 2.03; in assay [7] it was 0.0399; in [8], 0.306; in [9], 0.12; in assay [10] it was -0.0828. The z-score in assay [2] was -0.371 (inactive); in assay [3], 0.651 (inactive); in assay [4] it was -0.377 (inactive); in [6], 0.281 (inactive).
As to `CCCCC(O)C1C=CC2C(=O)N(C)C(=O)C2N1N1CCCCC1` (stereo not given), the composite z-score in assay [1] was 0.506; in assay [5] it was 2.84; in [7] it was 0.365; in assay [8] it was 0.277; in assay [9], 0.967; in assay [10], 0.197. The z-score in assay [2] was 0.882 (inactive); in [3] it was 1.05 (inactive); in assay [4], 1.97 (inactive); in [6], -1.1 (inactive).
As to `CCCCN1CC=CC23O[C@@H]4/C=C\CCCOC(=O)C4[C@H]2C(=O)N(CCCCCO)[C@@H]3C1=O` (stereo not given in full), the composite z-score in assay [1] is -1.13; in [5], -0.42; in assay [7] it was -0.188; in [8], -1.16; in assay [9] it was -1.02; in assay [10] it was -0.324. Moreover, the z-score was -0.669 (inactive) in assay [2], -0.392 (inactive) in assay [3], -0.8 (inactive) in assay [4] and -0.769 (inactive) in [6].
Regarding `CC(C)N1CC=CC23O[C@@H]4C=CCOC(=O)[C@@H]4[C@H]2C(=O)N(CCCCCO)[C@@H]3C1=O` (stereo not given in full), the composite z-score was 0.637 in assay [1]; 2.64 in [5]; -0.137 in assay [7]; -0.325 in assay [8]; -0.107 in assay [9]; -0.111 in [10]. The z-score is -1.04 (inactive) in [2], -0.288 (inactive) in assay [3], -2.25 (inactive) in assay [4] and 3.13 (inactive) in [6].
Take `OCCCC1=CC(C2CC2)N(Cc2cccc(OC(F)(F)F)c2)CC1` (stereo not given): the composite z-score in assay [1] was 0.352; in assay [5], 0.25; in assay [7], -0.264; in assay [8], -0.177; in [9], -0.477; in assay [10], -0.157. The z-score in assay [2] was -2.88 (inactive); in [3], -2.33 (inactive); in [4] it was -1.72 (inactive); in [6] it was -0.454 (inactive).
Take `COC(=O)[C@@]1(Cc2ccc(OC)cc2)[C@H]2c3cc(C(=O)N4CCCC4)n(CCSCCO)c3C[C@H]2CN1C(=O)c1ccccc1`: the composite z-score is 0.416 in assay [1]; 3.38 in assay [5]; 0.172 in [7]; -0.492 in assay [8]; 0.671 in assay [9]; 0.157 in assay [10]. Also, the z-score is 0.786 (inactive) in [2], 1.72 (inactive) in assay [3], 1.25 (inactive) in [4] and -0.647 (inactive) in [6].
For `C=CC[C@]1(C(=O)NCc2ccccc2)N=C(c2ccc(OCCCO)cc2)O[C@H]1c1ccccc1CN=[N+]=[N-]`, the composite z-score was found to be 1.35 in [1]; 2.87 in assay [5]; 0.0634 in assay [7]; 0.853 in assay [8]; 1.06 in [9]; 0.107 in [10]. Also, the z-score in [2] was -0.755 (inactive); in [3], -0.175 (inactive); in assay [4], 1.54 (inactive); in [6], -0.765 (inactive).
For `CO[C@H]1O[C@H](CO)[C@@H](OC(=O)Nc2ccc(Br)cc2)[C@@H]2OC(=O)[C@H](Cc3cccc(Br)c3)C/C=C/C[C@@H](Cc3cccc(Br)c3)C(=O)O[C@@H]12`, the composite z-score in [1] was 0.0859; in assay [5], 0.763; in assay [7], -0.112; in [8], 0.594; in assay [9] it was 0.911; in assay [10] it was -0.0828. Moreover, the z-score is -0.163 (inactive) in [2], -2.81 (inactive) in assay [3], 30.3 (active) in [4] and 1.26 (inactive) in assay [6].
In the case of `COCCOC(=O)N1C(=O)[C@@]2(c3cc(C#CCCO)ccc31)[C@H](c1ccc(OCCO)cc1)N1[C@H](c3ccccc3)[C@H](c3ccccc3)OC(=O)[C@H]1[C@@H]2C(N)=O`, the composite z-score is 1.54 in assay [1]; 2.78 in assay [5]; -0.0383 in [7]; 0.626 in [8]; 1.08 in assay [9]; -0.0436 in [10]. Moreover, the z-score was 2.66 (inactive) in assay [2], 0.245 (inactive) in [3], 6.06 (inactive) in [4] and 0.719 (inactive) in assay [6].
For the compound `COCCCNC(=O)[C@@]1(Cc2ccccc2CN=[N+]=[N-])N=C(c2ccc(OCCCO)cc2)O[C@H]1c1ccccc1CN=[N+]=[N-]`, the composite z-score in [1] was 1.24; in [5], 3.34; in [7], 0.239; in assay [8] it was 0.406; in assay [9], 0.885; in [10], -0.067. Besides, the z-score was -2.06 (inactive) in assay [2], -1.07 (inactive) in assay [3], 26.7 (active) in assay [4] and 1.71 (inactive) in [6].
Regarding `COc1ccc([Si](C)(C)[C@@H]2[C@@H](CCO)O[C@]3(C(=O)N(Cc4cccc(N5CCOC5=O)c4)c4ccccc43)[C@H]2C)cc1`, the composite z-score in [1] is 1.42; in assay [5] it was 0.97; in assay [7] it was -0.0357; in [8], 0.825; in assay [9] it was 0.797; in assay [10] it was -0.0564. In addition, the z-score in [2] is 4.03 (inactive); in assay [3], 0.643 (inactive); in assay [4], 37.8 (active); in assay [6] it was 0.516 (inactive).

These data come from PubChem BioAssay.
